From PubChem BioAssay (NCI) come the findings set out here.

The panel holds about 79,000 compounds, 15% with a hit somewhere; the sample as a whole holds those more often. Activity calls are given as the source filed them. No stated cut-off is given here; in the data, active means growth inhibition above about 70%; inactive means the rest.

This test in a line: NCI Yeast Anticancer Drug Screen. Data for the rad50 strain (AID 155).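 Further: 0% = growth of vehicle-only cultures of the same strain.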 The settings on record: S. cerevisiae rad50 strain growth inhibition; at 50.0 µM (retest, dose inferred, filed as 5.0); active compounds read high. The procedure, abridged:
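Growth of the mutant yeast was measured after compound exposure and referenced to vehicle-treated cultures.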
As for `COc1ccc(C(=O)[O][Sn]([c]2ccccc2)([c]2ccccc2)[c]2ccccc2)c(OC)c1OC`, the growth inhibition is 99% (active).
Consider `CCC(CC)C1(C(=O)OCCN(CC)CC)CCCCC1`, for which the growth inhibition is 48% (inactive).
For the molecule `O=C1OC(=O)C2C1C1C(c3ccccc3)=C(c3ccccc3)C2(O)C2C(=O)OC(=O)C12` (stereo not given), the growth inhibition is 25% (inactive).
`C/C(=C/CC1CCC2C3=CCC4CC(O)CCC4(C)C3CCC12C)C(C)C(C)C` (stereo not given): the growth inhibition was 97% (active).
Regarding `CCC1(CC(=O)O)OCCc2c1[nH]c1c(C)c(Cl)ccc21` (stereo not given), the growth inhibition was 99% (active).
Consider `CN(C)CCCSc1c2ccccc2nc2cccc([N+](=O)[O-])c12`, for which the growth inhibition was 10% (inactive).
`CC1OC(OP(=O)(OCc2ccccc2)OCc2ccccc2)C(OC(=O)c2ccccc2)C(OC(=O)c2ccccc2)C1I` (stereo not given): the growth inhibition is 93% (active).
Consider `C#CC(CC(C)CC(C)(C)C)NC` (stereo not given), for which the growth inhibition is 91% (active).
As to `N#CCCN(CCC#N)Cc1cc(-c2ccccc2)ccc1O`, the growth inhibition was 55% (inactive).
As for `Cc1ccc(NC(=O)CCCC(=O)C(C#N)c2ccccc2C)cc1C` (stereo not given), the growth inhibition was 7% (inactive).
Then `C[C@H]1CC[C@@H]2[C@@H](C)[C@H]3[C@H](C[C@H]4[C@@H]5CC=C6C[C@@H](O)CC[C@]6(C)[C@H]5CC[C@]34C)N2C1`, with 98% (active).
As for `Cc1nc(-c2ccc(N=Cc3ccc(N(CCOS(C)(=O)=O)CCOS(C)(=O)=O)cc3)cc2)cs1`, the growth inhibition is 46% (inactive).
`COc1ccc2nc3cccc([N+](=O)[O-])c3c(NCCO)c2c1`: the growth inhibition is 95% (active).
For the molecule `Oc1ccc(C2CCCCC2)cc1`, the growth inhibition was 59% (inactive).
In the case of `CCCCCc1cc(Cl)cc(Cl)c1O`, the growth inhibition was 45% (inactive).
Then `C=C1C(=O)OC2/C=C(\C(=O)O)CC/C=C(\C)CC(OC(=O)/C=C(\C)CC)C12` (stereo not given), with 79% (active); and `O/N=C(/Cc1nc2cc(Cl)c(Cl)cc2nc1C/C(=N/O)c1ccncc1)c1ccncc1`, with 65% (inactive); and `Cc1cc(NC(=S)SCc2ccc3c(c2)OCO3)ccc1Br`, with 98% (active).
Then `CN1C(=O)OC(C)(c2ccccc2)C1=O` (stereo not given), with 4% (inactive); and `O=C1c2ccccc2C(=O)c2c1cccc2[N+](=O)[O-]`, with 90% (active).
Then `O=[N+]([O-])c1ccccc1Oc1ccc([N+](=O)[O-])c(C(F)(F)F)c1`, with 83% (active); and `Cc1ccc(O)c(N=Nc2ccc(Cl)cc2)c1`, with 2% (inactive).
With `CC(C)Cc1cc2c(cc1O)CCC1C2CC[C@@]2(C)C1CC[C@@H]2O` (stereo not given in full), the growth inhibition was 97% (active).
With `CCOC(=O)CC1(C)C(=O)CCCC1=O`, the growth inhibition was -2% (inactive).
As to `OC(c1cc(-c2ccc(Cl)cc2Cl)nc2ccccc12)C1CCCCN1` (stereo not given), the growth inhibition was 98% (active).
For the molecule `COc1ccc(N=Cc2cc(Br)cc(Br)c2O)cc1.COc1ccc(N=Cc2cc(Br)cc(Br)c2O)cc1.[Co]`, the growth inhibition is 75% (active).
`Cc1ccc[n+](CC(=O)C2CCC3C4CC=C5CC(O)CCC5(C)C4CCC23C)c1` (stereo not given): the growth inhibition is 28% (inactive).
Then `CN(C)CC(C)(C)C(/C=C/c1ccccc1)=N\Nc1ccccc1`, with 61% (inactive).
Turning to `COC1(OC)C2(Cl)C(Cl)=C(Cl)C1(Cl)C1C2C2CC1(C(=O)O)c1ccccc12` (stereo not given), the growth inhibition is 29% (inactive).
Consider `NC(N)=N/N=C(\c1ccc(F)cc1)c1ccc(C(F)(F)F)cc1`, for which the growth inhibition is 99% (active).
With `O=C1CC(c2ccccc2Cl)C(c2ccccc2Cl)C1` (stereo not given), the growth inhibition was 97% (active).
Take `O=C(Cl)c1ccc(N=Nc2ccccc2)cc1`: the growth inhibition is 31% (inactive).
For `O=[N+]([O-])c1ccccc1N=Nc1c(O)[nH]c2ccc(S(=O)(=O)O)cc12`, the growth inhibition was 96% (active).
On to `Cc1ccccc1N=NC(C(=O)c1ccccc1)C(=O)c1ccccc1`, for which the growth inhibition is 94% (active).
Then `CCCCC(CC)(COC(C)=O)COC(C)=O`, with 0% (inactive); and `NCCOB(c1ccccc1)c1ccccc1`, with 99% (active).
Take `O=C(Nc1ccccc1C(=O)O)c1ccccc1`: the growth inhibition is 50% (inactive).
In the case of `O=[N+]([O-])c1ccc(Sc2c3ccccc3nc3ccccc23)nc1`, the growth inhibition was 99% (active).
Take `Cc1oc2c(c1C(=O)c1ccccc1)C(=O)c1ccccc1C2=O`: the growth inhibition was 99% (active).
In the case of `OC1(c2ccccc2)CCN(c2c3ccccc3nc3ccccc23)CC1`, the growth inhibition is 63% (inactive).
